Compound activity as filed in PubChem.
In the library only some 18% were active in any assay of this set; here they are far more common.
TDP1 cell noCPT: qHTS for Inhibitors of human tyrosyl-DNA phosphodiesterase 1 (TDP1): qHTS in cells in absence of CPT; 420,000 tested, 15% active; Potency, µM (titrated, usually from 46.2 µM), inactives show at the top dose activity change, negative = growth inhibition, usual class: inhibitors; AID 686978, 2013; DT40 Tdp1-/- hTDP1 cells, no CPT, ATP luminescence, 48 h; note: potency is the fitted concentration of half-maximal effect; % is set by controls: 0 for no effect and ±100 for the full control effect; nearly all actives have a fitted effect of over 55% in size
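Cells were dispensed at 400 per well, compounds added by pin tool, plates incubated ≥48 hr at 37 °C, then CellTiter-Glo added for 30 min at room temperature before luminescence reading. Line: DT40 Tdp1-/- complemented with hTDP1; camptothecin omitted.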
TDP1 cell CPT: qHTS for Inhibitors of human tyrosyl-DNA phosphodiesterase 1 (TDP1): qHTS in cells in presence of CPT; chicken DT40 Tdp1-/-;hTDP1 cells + 20 nM CPT, ATP luminescence, 48 h; Potency, µM (top dose mostly 46.2 µM), without a hit: top-dose activity change, negative = growth inhibition, actives largely listed as inhibitors; 420,000 tested, 12% active; note: potency is the fitted concentration of half-maximal effect; % is set by controls: 0 for no effect and ±100 for the full control effect; nearly all actives have a fitted effect of over 55% in size
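Chicken DT40 Tdp1-/- cells complemented with human TDP1, 400 cells/well, exposed to compounds plus 20 nM camptothecin for at least 48 h at 37 C; viability read as ATP content by CellTiter-Glo luminescence.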
IL1B secr inh: qHTS for Inhibitors of Inflammasome Signaling: IL-1-beta AlphaLISA Primary Screen | THP-1 LPS/ATP IL-1B secretion, AlphaLISA, 16 h; active compounds read low | activity change, % at 57.5 µM | 360,000 tested, 4.7% active | AID 743279, 2014; in the data active = activity change below about -50%; inconclusive = mostly about -30% to -49%; note: % is set by controls: 0 for no effect and ±100 for the full control effect
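Secreted IL-1B measured by AlphaLISA bead assay after 16 h compound exposure of THP-1 cells; compounds (final up to 57.5 uM) added 1 h before LPS (250 ng/mL) and ATP (1.25 mM) stimulation; lower signal means less secretion.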
HepG2 tox: qHTS for Inhibitors of TGF-b: Cytotox Counterscreen. Potency, µM (series often up to 46.1 µM), for inactives: at the highest dose activity change, negative = cytotoxicity, actives largely listed as cytotoxic. HepG2 CAGA-GFP viability, ATP luminescence, 18 h. AID 588856, 2011. 410,000 tested, 0.76% active; note: potency is the fitted concentration of half-maximal effect
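CellTiter-Glo luminescence gave cytotoxicity after 18 hours at 37 degrees C. The cells were HepG2 CAGA-GFP in 1% FBS DMEM, stimulated with 500 pg/mL TGF-beta after compound addition. %Activity was normalised to no-cell wells (complete cell-killing) and DMSO (no toxicity), and curves were fitted and classified.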
TGFb inhibitor: qHTS for Inhibitors of TGF-b. 410,000 tested, 1.2% active. Potency, µM (series often up to 46.1 µM), without a hit: at the highest dose activity, negative = inhibition, hits mostly inhibitors. HepG2 CAGA-GFP TGF-b/SMAD3 reporter, GFP fluorescence, 18 h; TGF-beta stimulated, 500 pg/mL final. AID 588855, 2011; note: potency is the fitted concentration of half-maximal effect; % is set by controls: 0 for no effect and ±100 for the full control effect; nearly all actives have a fitted effect of over 65% in size
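First, reporter cells (HEPG2 CAGA-GFP) rested 2 h at 37 degrees C. Next, compounds were pinned in and TGF-beta added to 500 pg/mL final. After 18 h, GFP was imaged per cell and summed per well.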
TDP1 inh: qHTS Assay for Inhibitors of Tyrosyl-DNA Phosphodiesterase (TDP1); 350,000 tested, 0.28% active; Potency, µM (titrated, usually from 130 µM), for inactives: at the highest dose activity change, negative = inhibition, actives largely listed as inhibitors; Tyrosyl-DNA phosphodiesterase 1 (Homo sapiens), Q9NUW8; recombinant TDP1, AlphaScreen DNA substrate cleavage; note: potency is the fitted concentration of half-maximal effect; % is set by controls: 0 for no effect and ±100 for the full control effect; nearly all actives have a fitted effect of over 40% in size
Target sequence (Q9NUW8 whole entry, looked up): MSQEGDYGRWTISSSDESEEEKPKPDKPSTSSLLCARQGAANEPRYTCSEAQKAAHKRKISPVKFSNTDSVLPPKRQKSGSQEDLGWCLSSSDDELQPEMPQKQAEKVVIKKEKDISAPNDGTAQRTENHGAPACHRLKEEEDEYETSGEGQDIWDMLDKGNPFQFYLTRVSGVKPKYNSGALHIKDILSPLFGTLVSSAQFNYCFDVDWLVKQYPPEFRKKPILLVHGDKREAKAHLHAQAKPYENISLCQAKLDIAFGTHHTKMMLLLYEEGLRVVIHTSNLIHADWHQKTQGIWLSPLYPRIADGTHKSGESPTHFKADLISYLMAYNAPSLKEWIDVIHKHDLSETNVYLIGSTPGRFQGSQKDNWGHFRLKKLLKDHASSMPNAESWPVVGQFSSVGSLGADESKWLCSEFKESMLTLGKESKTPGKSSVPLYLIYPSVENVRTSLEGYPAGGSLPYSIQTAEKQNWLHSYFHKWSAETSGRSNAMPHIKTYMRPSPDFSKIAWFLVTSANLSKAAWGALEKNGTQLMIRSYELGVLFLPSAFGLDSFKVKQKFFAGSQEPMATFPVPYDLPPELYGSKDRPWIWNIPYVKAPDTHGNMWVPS
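Here, a 5' biotin and 3' phosphotyrosine-FITC DNA oligonucleotide reports Tdp1 activity: intact substrate bridges AlphaScreen beads, while cleavage leaves a 3' phosphate and drops signal. All incubations at room temperature.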
* hit, by the source's call; u = inconclusive; x = not tested or not shown; [ ] = dose if it differs, or a comment. Unless noted, calls come from the whole dose curve; as a rule, active = well fitted curve in the direction sought with a large enough effect; inconclusive = small, poorly fitted or top-dose-only effect, or another doubt; inactive = no such curve, though single readings can be large; an effect the other way counts as inactive or inconclusive.

SMILES	TDP1 cell noCPT	TDP1 cell CPT	IL1B secr inh	HepG2 tox	TGFb inhibitor	TDP1 inh
CC(Sc1nc2ccccc2c(=O)n1C)C(=O)NC1CCCCC1C (stereo not drawn)	2.3µM*	4.1µM*	-4	-3%	-10%	1%
COCCNC(=O)C1(C)CCCN(Cc2cc(-c3ccccc3)nn2C)C1 (stereo not drawn)	u	u	-16	-14%	-1%	x
CC(=NCCc1c(C)[nH]c2ccc(C)cc12)C1=C(O)CC(c2ccccc2)CC1=O (stereo not drawn)	1.6µM*	1.2µM*	-28	-45%	-28%	8%
CCN(c1ccccc1)S(=O)(=O)c1cc(C(=O)OC(C)C(=O)Nc2ccc3c(c2)OCCO3)ccc1C (stereo not drawn)	16µM*	u	16	-36%	-25%	x
COCCSc1ccccc1C(=O)Nc1cc([N+](=O)[O-])ccc1OC	u	-1%	-15	15%	-4%	2%
COC(=O)c1cc2oc3ccccc3c2n1CC(=O)Nc1cc(OC)cc(OC)c1	-18%	-26%	x	-31%	-19%	2%
CON	1%	3%	x	x	x	10%[56.1 µM]
Cc1cc(C(=O)NCc2csc(-c3ccccc3)n2)no1	14%	-5%	18	-1%	u	4%
COc1ccc(O)c(/C=N/NC(=O)c2ccc(OCc3cccc(Br)c3)cc2)c1	5.8µM*	4.6µM*	92	-38%	-5%	-14%
Cc1ccc(Nc2nc(N)nc(CCl)n2)c(C)c1	10µM*	6.5µM*	-89*	-43%	-8%	x
O=C(c1ccc(CS(=O)Cc2ccc(Cl)cc2)o1)N1CCN(c2ccc(F)cc2)CC1 (stereo not drawn)	-3%	u	u	-19%	u	5%
COc1ccccc1N(C(=O)c1ccco1)C(C(=O)NC1CCCCC1)c1cc(OC)c(OC)c(OC)c1 (stereo not drawn)	-30%	-4%	3	2%	10%	x
CCCC(=O)N(CCN1CCOCC1)c1nc2cc(C)c(C)cc2s1	1%	-13%	-11	-2%	16%	1%
CCOc1cc(CNc2ccc(Br)cc2)cc(Br)c1OCC(=O)NC(C)(C)C	u	21µM*	-26	-5%	u	2%
CC(C)c1cc(C(=O)N/N=C/c2cccnc2)n[nH]1	-3%	0%	-1	-16%	2%	0%
Cc1ccc(Cl)cc1N1CCN(C(=O)C2CCN(S(=O)(=O)c3cnc[nH]3)CC2)CC1	u	u	-4	9%	-1%	-3%
CCCCN(CCCC)c1ccc(C=Nc2ccc(/C=C/c3ccnc4ccccc34)cc2)cc1C	10µM*	11µM*	x	-27%	-7%	x
O=C(NCCc1ccc(F)cc1)c1cccc(NC(=O)c2ccccc2)c1	u	u	u	-12%	-19%	5%
O=C(NCCCN1CCN(c2ccc(F)cc2)CC1)c1cc2c(s1)-c1ccccc1OC2	x	x	x	-85%	u	6%
COc1ccc(/C=N/NC(=O)COc2ccc3ccccc3c2)c(C(=O)O)c1OC	u	16µM*	-11	5%	6%	5%
CCCC(=O)N1CCCC(c2cc(C(=O)NCc3cccnc3)no2)C1 (stereo not drawn)	-12%	-1%	6	-6%	0%	x
Cc1cc(=O)[nH]c(-c2ccc(C(F)(F)F)cc2)n1	u	u	25	-16%	-5%	3%
CC(C)(C)OC(=O)C[C@H]1C/C=C\C[C@H](CC(=O)N(CCO)Cc2ccccc2)C(=O)N2CCC[C@H]2COC1=O	u	26µM*	-19	3%	-5%	0%
Cc1ccc(Cn2nnc3c(=O)n(CC(=O)c4ccccc4)cnc32)cc1	u	-10%	4	-4%	-10%	2%
OC(c1ccc(Cl)c(F)c1)c1ncc(-c2ccc(Cl)cc2)[nH]1 (stereo not drawn)	u	u	u	-67%	u	x
SMILES	TDP1 cell noCPT	TDP1 cell CPT	IL1B secr inh	HepG2 tox	TGFb inhibitor	TDP1 inh
O=C(CCC(=O)N(CC(=O)NC1CCCC1)c1ccccc1F)Nc1nccs1	-16%	-9%	-19	22%	-19%	x
CC(C)NC(=O)C1CC(=O)N(CCc2ccc(F)cc2)C1 (stereo not drawn)	-4%	-7%	7	-1%	-11%	x
Cc1ccc(-c2cc(C(=O)N(Cc3ccc(C(C)(C)C)cc3)Cc3ccco3)no2)cc1	13µM*	18µM*	x	-4%	7%	5%
Cc1ccc(O)c(N=Cc2cccs2)c1	u	23µM*	-1	8%	2%	5%
CCCCCCCCN1[C@@H](CC(=O)OC)c2cc(C(F)(F)F)ccc2S1(=O)=O	u	u	30	-19%	u	x
Cc1cc(C(F)(F)F)nn1Cc1ccc(C(=O)NCc2ccco2)o1	13µM*	16µM*	-19	1%	0%	7%
O=C(Nc1ccc(N2CCCC2)c(Cl)c1)c1ccc(Br)o1	u	18µM*	-27	-35%	11%	9%
Oc1c(C(Nc2ccccn2)c2ccccc2)ccc2cccnc12 (stereo not drawn)	u	u	x	-31%	-19%	x
O=[N+]([O-])c1cc(-c2cnc3ccccc3n2)ccc1Oc1ccc(Br)cc1	13µM*	u	-15	-13%	-9%	0%
Oc1ccc(-c2csc(Nc3ccccn3)n2)cc1O	2.6µM*	5.2µM*	u	-31%	u	2%
Cc1ccc2cc(CN(Cc3ccccc3)Cc3nnnn3C3CCCC3)c(=O)[nH]c2c1	13µM*	18µM*	-63*	-32%	u	4%
COc1ccccc1OCc1ccc(C(=O)NC(C)(C)C)o1	u	-29%	2	-5%	-15%	-3%
COc1cccc(-c2nnc(-c3ccc(C(F)(F)F)cc3)o2)c1OC	21µM*	u	u	-19%	6%	-5%
Cc1nc(CS(=O)(=O)c2ccccn2)sc1C(=O)NNC(=O)c1ccc(Cl)cc1	6%	3%	10	-13%	2%	x
CCOc1ccc(C2=NNC(c3cccs3)=Nc3ccc(OCC)cc32)cc1	x	x	x	x	x	8%
